Results reported in PubChem BioAssay AID1159580 (chemical genetic matrix, 2015).
Among all 5,500 compounds or so, about 2,000 (36%) were called active. Roughly 18% stayed inconclusive and do not appear here. No stated cut-off is given here; in the data, active means normalized growth mostly below about 0.91 (no sharp cut-off); inconclusive means no clear call, values can overlap the other calls; inactive means mostly above about 0.92. This is one part of the list.

Assay: chemical genetic growth profiling, strain panel (AID 1159580);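 further: tested at 20 µM; growth read once vehicle control cultures reached saturation at 30 °C; 1 = growth at the plate median or of vehicle wells; lower values mean less growth of the strain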
Details: growth OD
[1] = S. cerevisiae deletion strains, locus YAL013W, strain DEP1, hits give low values
[2] = S. cerevisiae deletion strains, locus YGR078C, strain PAC10, hits give low values
[3] = S. cerevisiae deletion strains, locus YHR030C, strain SLT2, hits give low values
[4] = S. cerevisiae deletion strains, locus YMR307W, strain GAS1, hits give low values

Measured: normalized growth

O=S(=O)(NCc1ccc(F)cc1F)c1cccc(C(F)(F)F)c1
active: S. cerevisiae deletion strains, locus YDL134C, strain PPH21, hits give low values 0.894
inactive: [1] 0.969 | S. cerevisiae deletion strains, locus YBR229C, strain ROT2, hits give low values 0.98 | S. cerevisiae deletion strains, locus YCL061C, strain MRC1, hits give low values 0.972 | S. cerevisiae deletion strains, locus YDL101C, strain DUN1, hits give low values 0.985 | S. cerevisiae deletion strains, locus YDR150W, strain NUM1, hits give low values 0.911 | S. cerevisiae deletion strains, locus YEL061C, strain CIN8, hits give low values 0.988 | [2] 0.976 | S. cerevisiae deletion strains, locus YGR229C, strain SMI1, hits give low values 0.98 | [3] 0.946 | S. cerevisiae deletion strains, locus YHR087W, strain rtc3, hits give low values 0.978 | S. cerevisiae deletion strains, locus YJL187C, strain SWE1, hits give low values 0.972 | S. cerevisiae deletion strains, locus YJR043C, strain POL32, hits give low values 0.984 | S. cerevisiae deletion strains, locus YJR075W, strain HOC1, hits give low values 0.947 | S. cerevisiae deletion strains, locus YKL190W, strain CNB1, hits give low values 0.977 | S. cerevisiae deletion strains, locus YLR039C, strain RIC1, hits give low values 0.884 | S. cerevisiae deletion strains, locus YLR058C, strain SHM2 (second series), hits give low values 0.979 | S. cerevisiae deletion strains, locus YLR085C, strain ARP6, hits give low values 0.954 | S. cerevisiae deletion strains, locus YLR262C, strain YPT6, hits give low values 0.844 | S. cerevisiae deletion strains, locus YML094W, strain GIM5, hits give low values 0.962 | S. cerevisiae deletion strains, locus YMR219W, strain ESC1, hits give low values 0.979 | S. cerevisiae deletion strains, locus YMR263W, strain SAP30, hits give low values 0.979 | [4] 0.899 | S. cerevisiae deletion strains, locus YNL153C, strain GIM3, hits give low values 1.01 | S. cerevisiae deletion strains, locus YNL298W, strain CLA4 (second series), hits give low values 0.968 | S. cerevisiae deletion strains, locus YNL322C, strain KRE1, hits give low values 0.973 | S. cerevisiae deletion strains, locus YNR030W, strain Alg12, hits give low values 0.986 | S. cerevisiae deletion strains, locus YPL055C, strain LGE1, hits give low values 0.873 | S. cerevisiae deletion strains, locus YPL241C, strain CIN2, hits give low values 0.982 | S. cerevisiae deletion strains, locus YPR135W, strain CTF4, hits give low values 0.913 | S. cerevisiae strains, strain wild type, hits give low values 0.98

CSc1ccc(C(=O)c2[nH]c(=O)[nH]c2C)cc1
inactive: [1] 0.943 | S. cerevisiae deletion strains, locus YAL040C, strain CLN3, hits give low values 1.06 | S. cerevisiae deletion strains, locus YCL061C, strain MRC1 (second series), hits give low values 0.991 | S. cerevisiae deletion strains, locus YDR363W, strain ESC2, hits give low values 0.934 | S. cerevisiae deletion strains, locus YER002W, strain NOP16, hits give low values 0.978 | [2] 1 | [4] 1.01 | S. cerevisiae deletion strains, locus YNL128W, strain TEP1, hits give low values 0.981 | S. cerevisiae deletion strains, locus YNL175C, strain NOP13, hits give low values 0.985 | S. cerevisiae deletion strains, locus YNL197C, strain WHI3, hits give low values 0.994 | S. cerevisiae deletion strains, locus YNL224C, strain SQS1, hits give low values 0.994 | S. cerevisiae deletion strains, locus YOR083W, strain WHI5 (second series), hits give low values 0.96

CC[C@@H]1OC(=O)C[C@@H](O)[C@H](C)[C@@H](O[C@@H]2O[C@H](C)[C@@H](O)[C@H](N(C)C)[C@H]2O)[C@@H](CCN2C[C@H](C)C[C@H](C)C2)C[C@@H](C)C(=O)/C=C/C(C)=C\[C@@H]1CO[C@@H]1O[C@H](C)[C@@H](O)[C@@H](OC)[C@H]1OC
inactive: S. cerevisiae deletion strains, locus YAL021C, strain ccr4, hits give low values 1 | S. cerevisiae deletion strains, locus YAL026C, strain drs2, hits give low values 0.994 | S. cerevisiae deletion strains, locus YAL030W, strain snc1, hits give low values 0.996 | S. cerevisiae deletion strains, locus YBL061C, strain skt5, hits give low values 0.99 | S. cerevisiae deletion strains, locus YBR009C, strain hhf1, hits give low values 1 | S. cerevisiae deletion strains, locus YBR023C, strain chs3, hits give low values 0.997 | S. cerevisiae deletion strains, locus YBR171W, strain sec66, hits give low values 1.01 | S. cerevisiae deletion strains, locus YBR231C, strain swc5, hits give low values 0.986 | S. cerevisiae deletion strains, locus YBR279W, strain paf1, hits give low values 0.982 | S. cerevisiae deletion strains, locus YCL011C, strain gbp2, hits give low values 0.971 | S. cerevisiae deletion strains, locus YCL016C, strain dcc1, hits give low values 0.967 | S. cerevisiae deletion strains, locus YCL069W, strain vba3, hits give low values 1.02 | S. cerevisiae deletion strains, locus YCR088W, strain abp1, hits give low values 1.01 | S. cerevisiae deletion strains, locus YDL005C, strain med2, hits give low values 0.994 | S. cerevisiae deletion strains, locus YDL040C, strain nat1, hits give low values 0.996 | S. cerevisiae deletion strains, locus YDR001C, strain nth1, hits give low values 1.01 | S. cerevisiae deletion strains, locus YDR069C, strain doa4, hits give low values 0.992 | S. cerevisiae deletion strains, locus YDR137W, strain rgp1, hits give low values 1 | S. cerevisiae deletion strains, locus YDR159W, strain sac3, hits give low values 0.931 | S. cerevisiae deletion strains, locus YDR195W, strain ref2 0.972 | S. cerevisiae deletion strains, locus YDR297W, strain sur2, hits give low values 1.01 | S. cerevisiae deletion strains, locus YDR334W, strain swr1, hits give low values 0.995 | S. cerevisiae deletion strains, locus YDR335W, strain msn5, hits give low values 1.01 | S. cerevisiae deletion strains, locus YDR392W, strain spt3, hits give low values 0.887 | S. cerevisiae deletion strains, locus YEL003W, strain gim4, hits give low values 1.01 | S. cerevisiae deletion strains, locus YEL037C, strain rad23, hits give low values 1.01 | S. cerevisiae deletion strains, locus YEL061C, strain CIN8 (second series), hits give low values 1.01 | S. cerevisiae deletion strains, locus YER015W, strain faa2, hits give low values 1 | S. cerevisiae deletion strains, locus YER016W, strain bim1, hits give low values 0.993 | S. cerevisiae deletion strains, locus YER111C, strain swi4, hits give low values 1 | S. cerevisiae deletion strains, locus YER155C, strain BEM2 (second series), hits give low values 1 | S. cerevisiae deletion strains, locus YFR010W, strain ubp6, hits give low values 1 | S. cerevisiae deletion strains, locus YGL167C, strain pmr1, hits give low values 1 | S. cerevisiae deletion strains, locus YGL173C, strain kem1, hits give low values 0.981 | S. cerevisiae deletion strains, locus YGL227W, strain vid30, hits give low values 0.987 | S. cerevisiae deletion strains, locus YGL240W, strain doc1, hits give low values 0.975 | S. cerevisiae deletion strains, locus YGL253W, strain hxk2, hits give low values 1.01 | S. cerevisiae deletion strains, locus YHR013C, strain ard1, hits give low values 0.955 | S. cerevisiae deletion strains, locus YHR027C, strain rpn1, hits give low values 1 | [3] 0.978 | S. cerevisiae deletion strains, locus YHR079C, strain IRE1, hits give low values 0.971 | S. cerevisiae deletion strains, locus YHR142W, strain chs7, hits give low values 0.983 | S. cerevisiae deletion strains, locus YJL092W, strain hpr5, hits give low values 1.01 | S. cerevisiae deletion strains, locus YJL095W, strain BCK1 (second series), hits give low values 0.996 | S. cerevisiae deletion strains, locus YJL095W, strain BCK1, hits give low values 0.974 | S. cerevisiae deletion strains, locus YJL115W, strain asf1, hits give low values 1.01 | S. cerevisiae deletion strains, locus YJL129C, strain trk1, hits give low values 1 | S. cerevisiae deletion strains, locus YJL154C, strain vps35, hits give low values 1.02 | S. cerevisiae deletion strains, locus YJL164C, strain tpk1, hits give low values 1.03 | S. cerevisiae deletion strains, locus YJL166W, strain qcr8, hits give low values 1.02 | S. cerevisiae deletion strains, locus YJR066W, strain TOR1, hits give low values 0.939 | S. cerevisiae deletion strains, locus YKL160W, strain elf1, hits give low values 0.974 | S. cerevisiae deletion strains, locus YKR026C, strain gcn3, hits give low values 0.997 | S. cerevisiae deletion strains, locus YKR091W, strain srl3, hits give low values 1 | S. cerevisiae deletion strains, locus YLL001W, strain dnm1, hits give low values 1 | S. cerevisiae deletion strains, locus YLL026W, hits give low values 0.993 | S. cerevisiae deletion strains, locus YLL041C, strain sdh2, hits give low values 1.01 | S. cerevisiae deletion strains, locus YLR027C, strain aat2, hits give low values 0.994 | S. cerevisiae deletion strains, locus YLR113W, strain HOG1, hits give low values 1 | S. cerevisiae deletion strains, locus YLR221C, strain rsa3, hits give low values 0.99 | S. cerevisiae deletion strains, locus YLR258W, strain gsy2, hits give low values 0.992 | S. cerevisiae deletion strains, locus YLR262C, strain YPT6 (second series), hits give low values 1.03 | S. cerevisiae deletion strains, locus YLR320W, strain mms22, hits give low values 0.981 | S. cerevisiae deletion strains, locus YLR342W, strain FKS1, hits give low values 0.984 | S. cerevisiae deletion strains, locus YLR357W, strain rsc2, hits give low values 0.987 | S. cerevisiae deletion strains, locus YLR370C, strain arc18, hits give low values 0.99 | S. cerevisiae deletion strains, locus YLR384C, strain iki3, hits give low values 0.981 | S. cerevisiae deletion strains, locus YML120C, strain ndi1, hits give low values 1.01 | S. cerevisiae deletion strains, locus YMR058W, strain fet3, hits give low values 1 | S. cerevisiae deletion strains, locus YMR125W, strain sto1, hits give low values 0.996 | S. cerevisiae deletion strains, locus YMR129W, hits give low values 1 | S. cerevisiae deletion strains, locus YMR205C, strain PFK2, hits give low values 1.01 | S. cerevisiae deletion strains, locus YMR231W, strain pep5, hits give low values 1 | S. cerevisiae deletion strains, locus YNL071W, strain lat1, hits give low values 1.02 | S. cerevisiae deletion strains, locus YNL183C, strain NPR1, hits give low values 0.955 | S. cerevisiae deletion strains, locus YNL209W, strain ssb2, hits give low values 1 | S. cerevisiae deletion strains, locus YNL248C, strain rpa49, hits give low values 1 | S. cerevisiae deletion strains, locus YNL322C, strain KRE1 (second series), hits give low values 0.997 | S. cerevisiae deletion strains, locus YNR049C, strain mso1, hits give low values 1 | S. cerevisiae deletion strains, locus YOR001W, strain rrp6, hits give low values 0.994 | S. cerevisiae deletion strains, locus YOR070C, strain gyp1, hits give low values 0.999 | S. cerevisiae deletion strains, locus YOR080W, strain dia2, hits give low values 1.01 | S. cerevisiae deletion strains, locus YOR083W, strain WHI5, hits give low values 0.943 | S. cerevisiae deletion strains, locus YOR106W, strain vam3, hits give low values 1.01 | S. cerevisiae deletion strains, locus YOR231W, strain MKK1, hits give low values 0.976 | S. cerevisiae deletion strains, locus YOR265W, strain rbl2, hits give low values 1 | S. cerevisiae deletion strains, locus YOR270C, strain vph1, hits give low values 0.976 | S. cerevisiae deletion strains, locus YOR290C, strain snf2, hits give low values 0.978 | S. cerevisiae deletion strains, locus YPL051W, strain arl3, hits give low values 0.998 | S. cerevisiae deletion strains, locus YPL078C, strain atp4, hits give low values 0.991 | S. cerevisiae deletion strains, locus YPL106C, strain sse1, hits give low values 0.963 | S. cerevisiae deletion strains, locus YPL240C, strain hsp82, hits give low values 1 | S. cerevisiae deletion strains, locus YPL256C, strain CLN2, hits give low values 0.952
